This is a sample that favours compounds with a hit; in the whole collection about 2.4% have one here.
Pol beta inh = inhibitors of human DNA polymerase beta; AID 485314; Potency, µM (titrated, usually from 114 µM), without a hit: at the highest dose activity change, negative = inhibition, hits mostly inhibitors; P06746; Pol beta primer extension/strand displacement, fluorescence kinetic; hit rate 1.3% among 340,000; also: potency is read from the fitted curve at half-maximal effect; % is scaled to controls: 0 for no effect and ±100 for the full control effect
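Enzyme-only controls used 10 nM Pol beta; buffer lacking enzyme served as negative control. Compound preincubated 15 min, then 50 nM substrate added; 0 and 10 min reads at room temperature.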
Pol eta inh-1 = DNA polymerase eta (human) inhibition | Potency, µM (highest dose often 114 µM), for inactives: top-dose activity change, negative = inhibition, hits mostly inhibitors | hit rate 1.2% among 390,000 | recombinant Pol eta, fluorescent DNA replication assay; also: potency is read from the fitted curve at half-maximal effect; % is scaled to controls: 0 for no effect and ±100 for the full control effect
Target sequence (Q9Y253 whole entry, looked up): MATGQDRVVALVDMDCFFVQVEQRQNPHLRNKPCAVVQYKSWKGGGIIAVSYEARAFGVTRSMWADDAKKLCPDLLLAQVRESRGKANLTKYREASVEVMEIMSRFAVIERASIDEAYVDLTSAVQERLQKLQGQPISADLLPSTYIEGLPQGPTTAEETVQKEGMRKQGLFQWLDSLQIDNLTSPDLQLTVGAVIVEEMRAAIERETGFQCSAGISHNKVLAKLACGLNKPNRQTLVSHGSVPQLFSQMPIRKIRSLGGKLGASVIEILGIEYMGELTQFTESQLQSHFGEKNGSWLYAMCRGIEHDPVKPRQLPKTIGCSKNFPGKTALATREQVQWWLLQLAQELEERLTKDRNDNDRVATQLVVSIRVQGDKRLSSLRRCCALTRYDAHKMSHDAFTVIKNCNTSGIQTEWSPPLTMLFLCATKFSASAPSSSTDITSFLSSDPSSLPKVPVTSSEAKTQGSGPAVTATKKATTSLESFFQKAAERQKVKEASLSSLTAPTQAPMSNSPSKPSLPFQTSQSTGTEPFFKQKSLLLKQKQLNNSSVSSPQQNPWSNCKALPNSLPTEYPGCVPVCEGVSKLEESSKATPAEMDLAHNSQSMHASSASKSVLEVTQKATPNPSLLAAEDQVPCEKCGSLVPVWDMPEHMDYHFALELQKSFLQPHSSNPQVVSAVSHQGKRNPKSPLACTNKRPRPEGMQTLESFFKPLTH
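Pol eta at 10 nM preincubated with compounds 15 min at room temperature; reaction started with fluorescent substrate (50 nM final) and read kinetically at 0 and 10 min.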
Pol kappa inh-1 = blocks human DNA polymerase kappa activity. Q9UBT6. purified Pol kappa, fluorescent DNA synthesis assay, 10 min. Potency, µM (titrated, usually from 107 µM), without a hit: at the highest dose activity, negative = inhibition, actives largely listed as inhibitors. hit rate 0.53% among 400,000. AID 588579; also: potency is read from the fitted curve at half-maximal effect; % is scaled to controls: 0 for no effect and ±100 for the full control effect
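10 nM Pol kappa was preincubated with compounds for 15 min at room temperature. Reaction started with 50 nM (final) substrate. Fluorescence read kinetically at 0 and 10 min.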
TDP1 block = TDP1 (human) enzyme inhibition; hit rate 0.28% among 350,000; Q9NUW8; recombinant TDP1, AlphaScreen DNA substrate cleavage; Potency, µM (top dose mostly 130 µM), for the others: top-dose activity change, negative = inhibition, actives largely listed as inhibitors; also: potency is read from the fitted curve at half-maximal effect; % is scaled to controls: 0 for no effect and ±100 for the full control effect; nearly all actives have a fitted effect of over 40% in size
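Tdp1 1 nM final; 15 min RT w/ cpd; substrate 15 nM, 5 min; beads 10 ug/ml, 10 min; AlphaScreen read. Neg ctrl: no enzyme.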
FEN1 inh = blocks human flap endonuclease 1 | Recombinant FEN1 flap cleavage, fluorescence, 15 min | Potency, µM (top dose mostly 114 µM), for the others: at the highest dose activity change, negative = inhibition, actives largely listed as inhibitors | hit rate 0.35% among 390,000 | AID 588795; also: potency is read from the fitted curve at half-maximal effect; % is scaled to controls: 0 for no effect and ±100 for the full control effect; nearly all actives have a fitted effect of over 65% in size
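Concentration–response screening of FEN1 (10 nM): 15 min compound preincubation at room temperature, reaction started with 50 nM substrate and read at 0 and 15 min. Corrected, normalized data were fitted by a four-parameter Hill equation.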
POLI inh = DNA polymerase iota (human) inhibition; hit rate 1% among 390,000; Potency, µM (titrated, usually from 115 µM), for inactives: at the top dose activity, negative = inhibition, hits mostly inhibitors; Pol iota fluorescent replication assay, 10 min; Q9UNA4; AID 588590; also: potency is read from the fitted curve at half-maximal effect
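Pol iota at 10 nM preincubated 15 min with compounds at room temperature; reaction started with fluorescent substrate, 50 nM final. Fluorescence read kinetically at 0 and 10 min; buffer-only wells as negative control.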
GALK inh confirm = galactokinase (human) inhibition, confirmation. shares compounds with Pol eta inh-1. purified GALK, Kinase-Glo ATP depletion luminescence. Potency, µM (series often up to 115 µM), inactives show at the top dose activity, negative = inhibition, actives largely listed as inhibitors. hit rate 70% among 150
GALK redox cs = generates H2O2 by redox cycling, flagging GALK artifacts; hit rate 40% among 150; Phenol red-HRP H2O2 redox cycling, absorbance 600 nm; Potency, µM (doses to about 115 µM), inactives show top-dose activity change, negative = H2O2 signal, usual class: inhibitors; AID 2035; shares compounds with Pol eta inh-1
HEK293 tox = HEK-293 cytotoxicity, GALK inhibitor secondary; shares compounds with Pol eta inh-1; HEK-293 viability, ATP luminescence (CellTiter-Glo), 24/48 h; Potency, µM (highest dose often 46.1 µM), for inactives: at the highest dose activity change, negative = cytotoxicity, hits mostly inhibitors; hit rate 10% among 170; AID 2547; also: potency is read from the fitted curve at half-maximal effect; % is scaled to controls: 0 for no effect and ±100 for the full control effect
Pol kappa inh-2 = Pol kappa (human) inhibition, cherry-pick confirmation; hit rate 76% among 920; AID 720501; Potency, µM, actives largely listed as inhibitors; purified Pol-kappa, fluorescent strand-displacement substrate; shares compounds with Pol eta inh-1; also: potency is read from the fitted curve at half-maximal effect
Pol eta inh-2 = confirmation of human DNA polymerase eta inhibitors; shares compounds with Pol eta inh-1; Pol eta primer extension, TAMRA/BHQ fluorescence, 10 min; Potency, µM, usual class: inhibitors; hit rate 64% among 2,600; also: potency is read from the fitted curve at half-maximal effect
* marks the source's active call; other numbers are inactive results; ? = inconclusive; / = no result shown; [ ] = dose if it differs, or a comment. Calls follow the shape of the dose curve; as a rule, active = well fitted curve in the direction sought with a large enough effect; inconclusive = small, poorly fitted or top-dose-only effect, or another doubt; inactive = no such curve, though single readings can be large; an effect the other way counts as inactive or inconclusive.

SMILES	Pol beta inh	Pol eta inh-1	Pol kappa inh-1	TDP1 block	FEN1 inh	POLI inh	Pol eta inh-2	others
COc1cc(C(CC(=O)N2CCCC2)c2c(OC)cc(OC)c3c(-c4ccccc4)cc(=O)oc23)cc(OC)c1OC (stereo not given)	45µM*	40µM*	?	-12%	-94%	?	?
CCOc1ccccc1C(=O)Nc1ccc2c(c1)C(=O)NC2=O	-4%	3%	2%	/	10%	120%	/
Cc1c(Cl)cnc(NC(=O)COC(=O)CCc2nc3ccccc3s2)c1Cl	11%	3%	1%[60.1 µM]	4%	1%	21%	/
CCOC(=O)c1c(NS(=O)(=O)c2ccc(Br)cc2)sc2c1CCC2	/	20µM*	79µM*	/	-21%	11µM*	?
O=S1(=O)N=C(Oc2ccc(C(F)(F)F)cc2)c2ccccc21	/	/	/	1%	/	/	/
Nc1ccc(-c2c3ccc(=O)cc-3oc3cc(O)ccc23)cc1C(=O)O	45µM*	20µM*	79µM*	/	-35%	25µM*	30*	Pol kappa inh-2=15*
CCC(C)NC(=O)CCS(=O)(=O)c1ccc2c(c1)n(C)c(=O)c(=O)n2C (stereo not given)	-7%	2%	-1%	1%	22%	11%	/
Cc1ccc(S(=O)(=O)/N=C2/NC(=O)/C(=C\c3cc(Br)cc(Br)c3O)S2)cc1	?	22µM*	-35%	1%	28µM*	?	/	GALK inh confirm=24µM*;GALK redox cs=-2%;HEK293 tox=8%
O=C(/C=C/c1ccco1)NC(=S)NNC(=O)c1ccco1	?	50µM*	-32%	8%	2%	?	/	Pol kappa inh-2=?
O=C(CSc1nc2ccsc2c(=O)n1NC(=O)c1ccccc1)NCc1ccco1	?	45µM*	79µM*	3%	-3%	50µM*	?
Cc1cc(C)nc(NS(=O)(=O)c2ccc(-n3cccc3)cc2)n1	32µM*	10µM*	79µM*	-2%	-24%	?	54*
CC(C)(C)c1ccc(C(=O)NCC(c2cccnc2)N2CCc3ccccc3C2)cc1 (stereo not given)	10%	-8%	-6%	6%	21%	10%	/
COc1cc(C(CC(=O)Nc2cc(C)ccc2C)N2Cc3ccccc3C2=O)cc(OC)c1OC (stereo not given)	26%	-10%	6%	0%	4%	13%	/
O=C(CNC(=O)c1ccc(Cl)cc1)N/N=C/c1cccnc1	20%	-3%	1%	/	-10%	25%	/
Cc1ccc(-c2csc3ncn(CC#N)c(=O)c23)cc1C	32µM*	20µM*	79µM*	/	?	28µM*	54*	Pol kappa inh-2=60*
Cc1cc(N2C(=O)c3ccccc3C2=O)no1	/	/	/	0%	/	/	/
CCc1ccc(-n2nc3cc(C)c(NC(=O)c4ccccc4C)cc3n2)cc1	34%	4%	-15%	-8%	-10%	6%	/
Cc1ncsc1CCOC(=O)c1ccc(N2CCOCC2)c([N+](=O)[O-])c1	-12%	3%	9%	5%	8%	13%	/
C=CCc1cccc2cc(C(=O)Nc3ccccc3C(=O)O)c(=O)oc12	?	45µM*	-40%	-5%	-6%	?	?
Cc1cc(NC2=CC(=O)C(=O)c3ccccc32)no1	/	22µM*	-12%	/	-16%	?	?
COc1ccc(NC(=O)c2cc([N+](=O)[O-])ccc2NC(=O)CNCc2ccccn2)c(OC)c1	-11%	4%	-4%	8%	3%	82%	/
O=C1CCc2cc(S(=O)(=O)Nc3cccc(B(O)O)c3)ccc2N1	/	/	/	0%	/	/	/
COc1cccc(/C=C2\SC(=O)NC2=O)c1OCc1ccc(C(=O)O)cc1	-4%	-4%	-21%	?	-2%	21%	/
O=[N+]([O-])c1cc([N+](=O)[O-])c2oc(-c3ccccc3)c(Br)c2c1O	28µM*	25µM*	?	/	45µM*	?	/	GALK inh confirm=53µM*;GALK redox cs=7%;HEK293 tox=-8%
CC(=O)c1ccc(S(=O)(=O)Nc2ccc(-c3ccc4nnc(C)n4n3)cc2)cc1	28µM*	20µM*	?	-5%	1%	-86%	?
SMILES	Pol beta inh	Pol eta inh-1	Pol kappa inh-1	TDP1 block	FEN1 inh	POLI inh	Pol eta inh-2	others
CN(C)c1ccc(/C=C/c2cc(/C=C/c3ccc(N(C)C)cc3)c3ccccc3n2)cc1	/	/	-4%	/	?	?	/
Cc1csc2nc(-c3ccc(NS(=O)(=O)c4cccc(F)c4)cc3)cn12	?	-4%	-11%[60.1 µM]	5%	-20%	-3%	/
CN1C(C(=O)Nc2ccc(OC(F)(F)F)cc2)=CC(c2cccs2)=NS1(=O)=O	-4%	?	1%	8%	-2%	-12%	/
Cc1ccc(C)c(N2CCN(C(=O)c3ccc(N4CCOCC4)c([N+](=O)[O-])c3)CC2)c1	-8%	-17%	-18%	13%	-26%	35%	/
CC1(C)N=C(N)N=C(N)N1c1ccc(CCCCc2ccccc2)cc1	/	-26%	/	/	/	/	/
N=C1/C(=C/c2cccs2)C(=O)N=C2SN=C(SCc3ccccc3)N12	?	25µM*	-4%	7%	?	?	/	GALK inh confirm=42µM*;GALK redox cs=1%;HEK293 tox=-7%
N#CCNC(=O)c1nn2c(C(F)(F)F)cc(-c3ccccc3)nc2c1Br	15%	-22%	-7%	/	10%	163%	/

Assay outcomes: PubChem, National Center for Advancing Translational Sciences (NCATS)
